Measured values as given in article PMC7862700, “An all-to-all approach to the identification of sequence-specific readers for epigenetic DNA modifications on cytosine”.

Assays:
Test in all cases: DAPPL (digital affinity profiling via proximity ligation, sequencing); 10 mM Tris-HCl pH 7.5, 50 mM NaCl, 1 mM DTT, 4% glycerol, room temperature, 30 min; GST-TFs on glutathione beads, 16-mer random dsDNA library, 0.1% formaldehyde crosslink after washing; high values mean tight binding
FLI1 = biological target: T1, FLI1 (Homo sapiens, UniProt Q01543 1-452); conditions: protein: recombinant; tags: N-terminal GST; dsDNA, one strand shown
T1 sequence: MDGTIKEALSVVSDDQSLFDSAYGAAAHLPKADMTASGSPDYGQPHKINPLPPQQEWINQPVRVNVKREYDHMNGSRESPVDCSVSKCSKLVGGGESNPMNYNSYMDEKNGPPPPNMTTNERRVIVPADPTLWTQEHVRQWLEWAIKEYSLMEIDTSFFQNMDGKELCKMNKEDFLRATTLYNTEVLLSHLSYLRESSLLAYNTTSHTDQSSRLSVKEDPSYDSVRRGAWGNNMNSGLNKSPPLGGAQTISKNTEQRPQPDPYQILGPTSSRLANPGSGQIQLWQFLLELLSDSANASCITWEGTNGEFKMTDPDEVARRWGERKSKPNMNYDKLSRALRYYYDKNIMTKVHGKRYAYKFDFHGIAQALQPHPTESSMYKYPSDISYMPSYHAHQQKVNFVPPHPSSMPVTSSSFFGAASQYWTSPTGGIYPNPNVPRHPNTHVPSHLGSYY
Outline: (§1)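 Yeast served to express human transcription factors as GST fusions, which were then captured on glutathione beads and labelled with DNA barcodes. Pooled with a tag-only sample, they were incubated with 200 nmole of a 16-mer random double-stranded DNA library for 30 min at room temperature in Tris/NaCl/DTT/glycerol buffer, washed, crosslinked with 0.1% formaldehyde, ligated by proximity, amplified by PCR and sequenced. Dividing each hexamer's read frequency for a factor by its frequency for the tag-only sample gives the binding signal.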

ELK1 = biological target: T2, ELK1 (Homo sapiens, UniProt P19419 1-428); conditions: protein: recombinant; tags: N-terminal GST; dsDNA, one strand shown
T2 sequence: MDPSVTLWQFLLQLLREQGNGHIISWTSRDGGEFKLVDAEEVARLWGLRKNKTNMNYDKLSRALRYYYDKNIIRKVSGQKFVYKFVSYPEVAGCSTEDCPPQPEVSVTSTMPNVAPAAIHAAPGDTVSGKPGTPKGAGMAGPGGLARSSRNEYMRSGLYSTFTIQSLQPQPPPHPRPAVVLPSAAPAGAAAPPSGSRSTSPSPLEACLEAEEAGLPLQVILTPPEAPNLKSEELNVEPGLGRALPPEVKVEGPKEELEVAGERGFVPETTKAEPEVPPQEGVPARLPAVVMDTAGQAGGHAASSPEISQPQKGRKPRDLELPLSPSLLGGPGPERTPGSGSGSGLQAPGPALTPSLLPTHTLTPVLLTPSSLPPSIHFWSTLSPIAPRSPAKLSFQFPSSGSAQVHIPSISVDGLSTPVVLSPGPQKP
Outline: as §1

GABPA = biological target: T3, GABPA (Homo sapiens, UniProt Q06546 1-454); conditions: protein: recombinant; tags: N-terminal GST; dsDNA, one strand shown
T3 sequence: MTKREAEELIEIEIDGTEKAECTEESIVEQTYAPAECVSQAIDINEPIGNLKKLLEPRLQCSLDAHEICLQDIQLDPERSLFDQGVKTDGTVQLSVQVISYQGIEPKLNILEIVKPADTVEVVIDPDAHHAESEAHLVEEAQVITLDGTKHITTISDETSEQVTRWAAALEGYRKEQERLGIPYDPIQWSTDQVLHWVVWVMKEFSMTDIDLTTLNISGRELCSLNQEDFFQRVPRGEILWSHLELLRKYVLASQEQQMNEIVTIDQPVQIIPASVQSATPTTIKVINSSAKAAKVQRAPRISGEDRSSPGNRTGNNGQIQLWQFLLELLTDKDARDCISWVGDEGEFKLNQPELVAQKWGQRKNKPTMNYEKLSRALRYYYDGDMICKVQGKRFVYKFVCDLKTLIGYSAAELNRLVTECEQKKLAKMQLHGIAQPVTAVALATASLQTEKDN
Outline: as §1

ERG = biological target: T4, ERG (Homo sapiens, UniProt P11308 1-479); conditions: protein: recombinant; tags: N-terminal GST; dsDNA, one strand shown
T4 sequence: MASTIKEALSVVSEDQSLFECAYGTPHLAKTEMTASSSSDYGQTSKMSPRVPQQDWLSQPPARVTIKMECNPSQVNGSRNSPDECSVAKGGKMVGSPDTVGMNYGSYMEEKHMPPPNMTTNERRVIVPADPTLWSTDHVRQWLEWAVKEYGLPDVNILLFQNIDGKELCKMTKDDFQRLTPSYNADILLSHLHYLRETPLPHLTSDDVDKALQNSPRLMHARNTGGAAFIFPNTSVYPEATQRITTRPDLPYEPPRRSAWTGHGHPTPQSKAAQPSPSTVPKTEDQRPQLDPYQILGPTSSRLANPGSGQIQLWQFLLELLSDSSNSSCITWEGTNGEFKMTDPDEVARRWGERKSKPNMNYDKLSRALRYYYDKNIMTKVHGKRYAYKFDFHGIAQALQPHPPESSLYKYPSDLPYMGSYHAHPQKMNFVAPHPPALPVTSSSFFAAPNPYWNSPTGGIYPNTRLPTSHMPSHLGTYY
Outline: as §1

ELF1 = ELF1 (Homo sapiens, UniProt P32519 1-619); conditions: protein: recombinant; tags: N-terminal GST; dsDNA, one strand shown
Outline: as §1

EHF = biological target: T5, EHF (Homo sapiens, UniProt Q9NZC4 1-300); conditions: protein: recombinant; tags: N-terminal GST; dsDNA, one strand shown
T5 sequence: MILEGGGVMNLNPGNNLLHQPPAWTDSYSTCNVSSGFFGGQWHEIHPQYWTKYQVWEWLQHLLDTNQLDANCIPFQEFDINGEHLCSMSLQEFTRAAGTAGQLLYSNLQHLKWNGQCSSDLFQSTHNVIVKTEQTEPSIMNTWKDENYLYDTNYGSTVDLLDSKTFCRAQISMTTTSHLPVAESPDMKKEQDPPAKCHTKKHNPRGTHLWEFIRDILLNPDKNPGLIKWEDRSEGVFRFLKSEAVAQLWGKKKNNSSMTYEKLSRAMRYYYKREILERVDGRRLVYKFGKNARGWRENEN
Outline: as §1

SPI1 = SPI1 (Homo sapiens, UniProt P17947 1-270); conditions: protein: recombinant; tags: N-terminal GST; dsDNA, one strand shown
Outline: as §1

SPIB = SPIB (Homo sapiens, UniProt Q01892 1-262); conditions: protein: recombinant; tags: N-terminal GST; dsDNA, one strand shown
Outline: as §1

ELK3 = biological target: T6, ELK3 (Homo sapiens, UniProt P41970 1-407); conditions: protein: recombinant; tags: N-terminal GST; dsDNA, one strand shown
T6 sequence: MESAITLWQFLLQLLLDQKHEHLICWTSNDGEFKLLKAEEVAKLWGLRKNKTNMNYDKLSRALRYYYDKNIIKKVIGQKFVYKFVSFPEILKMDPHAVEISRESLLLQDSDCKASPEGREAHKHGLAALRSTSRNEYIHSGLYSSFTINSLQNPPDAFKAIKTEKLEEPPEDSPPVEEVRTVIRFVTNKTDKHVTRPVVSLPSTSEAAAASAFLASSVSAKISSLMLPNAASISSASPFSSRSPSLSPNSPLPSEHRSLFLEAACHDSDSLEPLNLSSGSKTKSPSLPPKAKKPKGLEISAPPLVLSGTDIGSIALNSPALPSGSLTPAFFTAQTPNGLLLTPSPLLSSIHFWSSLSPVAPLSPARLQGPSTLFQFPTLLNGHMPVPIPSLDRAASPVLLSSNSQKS
Outline: as §1

FEV = biological target: T7, FEV (Homo sapiens, UniProt Q99581 1-238); conditions: protein: recombinant; tags: N-terminal GST; dsDNA, one strand shown
T7 sequence: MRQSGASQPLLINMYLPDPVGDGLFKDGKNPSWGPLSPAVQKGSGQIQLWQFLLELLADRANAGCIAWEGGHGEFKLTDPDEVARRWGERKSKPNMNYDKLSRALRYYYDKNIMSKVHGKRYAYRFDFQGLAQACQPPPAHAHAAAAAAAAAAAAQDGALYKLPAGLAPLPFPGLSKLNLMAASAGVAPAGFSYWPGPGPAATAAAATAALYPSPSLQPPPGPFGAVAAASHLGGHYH
Outline: as §1

ETV5 = ETV5 (Homo sapiens, UniProt P41161 1-510); conditions: protein: recombinant; tags: N-terminal GST; dsDNA, one strand shown
Outline: as §1

HSF1 = HSF1 (Homo sapiens, UniProt Q00613 1-529); conditions: protein: recombinant; tags: N-terminal GST; chain copies: 3; dsDNA, one strand shown
Outline: as §1

SPIC = biological target: T8, SPIC (Homo sapiens, UniProt Q8N5J4 1-248); conditions: protein: recombinant; tags: N-terminal GST; dsDNA, one strand shown
T8 sequence: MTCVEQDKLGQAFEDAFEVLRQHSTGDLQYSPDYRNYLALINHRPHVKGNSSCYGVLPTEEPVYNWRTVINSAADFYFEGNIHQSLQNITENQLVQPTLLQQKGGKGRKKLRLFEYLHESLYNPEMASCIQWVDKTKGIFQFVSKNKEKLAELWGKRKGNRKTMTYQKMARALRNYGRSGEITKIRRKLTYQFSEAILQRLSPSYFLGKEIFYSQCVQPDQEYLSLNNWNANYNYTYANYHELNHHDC
Outline: as §1

ELF4 = ELF4 (Homo sapiens, UniProt Q99607 1-663); conditions: protein: recombinant; tags: N-terminal GST; dsDNA, one strand shown
Outline: as §1

ELK4 = biological target: T9, ELK4 (Homo sapiens, UniProt P28324-2 1-405); conditions: protein: recombinant; tags: N-terminal GST; dsDNA, one strand shown
T9 sequence: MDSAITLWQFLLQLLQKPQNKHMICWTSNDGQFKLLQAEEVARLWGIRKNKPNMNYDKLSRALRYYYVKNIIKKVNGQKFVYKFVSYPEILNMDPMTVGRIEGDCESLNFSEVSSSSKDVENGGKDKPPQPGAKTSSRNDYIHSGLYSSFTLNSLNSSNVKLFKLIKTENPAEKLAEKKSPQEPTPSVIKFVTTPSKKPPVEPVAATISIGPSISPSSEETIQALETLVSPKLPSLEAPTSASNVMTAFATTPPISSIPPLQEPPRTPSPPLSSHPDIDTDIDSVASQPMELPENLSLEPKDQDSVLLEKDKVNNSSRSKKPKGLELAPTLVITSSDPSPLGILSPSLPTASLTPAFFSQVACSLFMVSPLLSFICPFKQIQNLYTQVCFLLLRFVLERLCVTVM
Outline: as §1

ETV2 = biological target: T10, ETV2 (Homo sapiens, UniProt O00321 1-342); conditions: protein: recombinant; tags: N-terminal GST; dsDNA, one strand shown
T10 sequence: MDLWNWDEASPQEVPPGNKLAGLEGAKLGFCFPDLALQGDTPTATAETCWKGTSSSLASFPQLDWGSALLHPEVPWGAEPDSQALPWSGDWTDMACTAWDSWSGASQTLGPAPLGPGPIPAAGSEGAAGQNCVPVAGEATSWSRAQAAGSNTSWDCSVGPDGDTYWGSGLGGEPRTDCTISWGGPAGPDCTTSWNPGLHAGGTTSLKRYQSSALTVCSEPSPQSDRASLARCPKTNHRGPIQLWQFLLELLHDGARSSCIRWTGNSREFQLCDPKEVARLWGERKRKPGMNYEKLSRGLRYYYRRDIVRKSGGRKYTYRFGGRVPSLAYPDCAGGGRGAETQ
Outline: as §1

ELF3 = biological target: T11, ELF3 (Homo sapiens, UniProt P78545 1-371); conditions: protein: recombinant; tags: N-terminal GST; dsDNA, one strand shown
T11 sequence: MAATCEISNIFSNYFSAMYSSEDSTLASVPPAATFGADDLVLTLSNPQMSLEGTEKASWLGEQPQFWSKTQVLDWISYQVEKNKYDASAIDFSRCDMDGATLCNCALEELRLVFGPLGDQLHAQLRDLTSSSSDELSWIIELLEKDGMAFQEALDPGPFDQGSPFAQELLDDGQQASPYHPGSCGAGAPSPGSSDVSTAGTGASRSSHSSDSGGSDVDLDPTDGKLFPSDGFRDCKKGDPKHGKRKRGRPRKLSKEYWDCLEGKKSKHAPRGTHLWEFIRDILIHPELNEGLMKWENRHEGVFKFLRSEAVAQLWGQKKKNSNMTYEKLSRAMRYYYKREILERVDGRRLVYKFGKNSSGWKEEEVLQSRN
Outline: as §1

CRX = CRX (Homo sapiens, UniProt O43186 1-299); conditions: protein: recombinant; tags: N-terminal GST; dsDNA, one strand shown
Outline: as §1

ETV1 = ETV1 (Homo sapiens, UniProt P50549 1-477); conditions: protein: recombinant; tags: N-terminal GST; dsDNA, one strand shown
Outline: as §1

Chain of ELF1 (P32519 whole entry): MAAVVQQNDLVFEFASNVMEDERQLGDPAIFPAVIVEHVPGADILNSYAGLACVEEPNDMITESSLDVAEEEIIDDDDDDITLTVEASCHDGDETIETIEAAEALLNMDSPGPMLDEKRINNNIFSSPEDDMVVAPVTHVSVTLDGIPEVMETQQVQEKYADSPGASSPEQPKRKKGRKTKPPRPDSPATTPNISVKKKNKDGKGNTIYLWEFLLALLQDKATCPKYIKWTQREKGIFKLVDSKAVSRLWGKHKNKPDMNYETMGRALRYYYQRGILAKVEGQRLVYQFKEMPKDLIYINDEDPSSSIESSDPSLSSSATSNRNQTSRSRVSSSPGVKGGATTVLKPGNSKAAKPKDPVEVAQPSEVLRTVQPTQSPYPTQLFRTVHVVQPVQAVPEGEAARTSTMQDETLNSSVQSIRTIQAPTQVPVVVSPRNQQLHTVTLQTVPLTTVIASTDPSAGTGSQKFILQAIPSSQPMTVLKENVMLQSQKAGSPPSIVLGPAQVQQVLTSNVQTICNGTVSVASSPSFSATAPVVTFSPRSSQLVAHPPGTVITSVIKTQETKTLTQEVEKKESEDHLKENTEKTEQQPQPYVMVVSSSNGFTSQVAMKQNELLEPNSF
Chain of ELF4 (Q99607 whole entry): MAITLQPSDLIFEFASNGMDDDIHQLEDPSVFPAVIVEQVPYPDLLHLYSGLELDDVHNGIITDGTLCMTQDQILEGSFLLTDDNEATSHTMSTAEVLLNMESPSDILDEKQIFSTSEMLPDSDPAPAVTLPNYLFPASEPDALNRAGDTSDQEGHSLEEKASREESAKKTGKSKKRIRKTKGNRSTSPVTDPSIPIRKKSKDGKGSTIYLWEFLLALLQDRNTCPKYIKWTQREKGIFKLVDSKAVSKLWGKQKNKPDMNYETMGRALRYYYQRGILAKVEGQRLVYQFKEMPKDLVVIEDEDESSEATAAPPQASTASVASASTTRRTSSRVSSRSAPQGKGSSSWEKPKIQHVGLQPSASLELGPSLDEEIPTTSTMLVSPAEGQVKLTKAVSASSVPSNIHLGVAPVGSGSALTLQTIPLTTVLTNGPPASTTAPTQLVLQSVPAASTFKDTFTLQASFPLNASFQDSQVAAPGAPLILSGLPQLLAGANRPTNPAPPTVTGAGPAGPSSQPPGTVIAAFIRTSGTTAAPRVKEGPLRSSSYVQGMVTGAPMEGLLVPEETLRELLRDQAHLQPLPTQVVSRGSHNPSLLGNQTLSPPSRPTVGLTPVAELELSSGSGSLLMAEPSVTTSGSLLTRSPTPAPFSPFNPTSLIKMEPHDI
Chain of ETV5 (P41161 whole entry): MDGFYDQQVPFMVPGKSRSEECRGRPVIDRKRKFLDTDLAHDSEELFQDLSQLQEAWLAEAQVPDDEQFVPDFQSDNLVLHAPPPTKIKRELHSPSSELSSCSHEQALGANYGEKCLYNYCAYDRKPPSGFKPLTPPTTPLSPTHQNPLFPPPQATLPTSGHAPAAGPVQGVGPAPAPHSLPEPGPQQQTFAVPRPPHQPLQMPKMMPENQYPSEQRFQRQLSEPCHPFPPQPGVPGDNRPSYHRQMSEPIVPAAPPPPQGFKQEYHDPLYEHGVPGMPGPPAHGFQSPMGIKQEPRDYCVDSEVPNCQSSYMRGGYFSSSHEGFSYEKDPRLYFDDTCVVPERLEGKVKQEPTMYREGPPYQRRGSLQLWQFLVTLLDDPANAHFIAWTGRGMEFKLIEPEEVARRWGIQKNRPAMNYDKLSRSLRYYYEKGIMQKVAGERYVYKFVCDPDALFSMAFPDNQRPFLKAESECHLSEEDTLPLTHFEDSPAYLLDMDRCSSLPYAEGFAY
Chain of HSF1 (Q00613 whole entry): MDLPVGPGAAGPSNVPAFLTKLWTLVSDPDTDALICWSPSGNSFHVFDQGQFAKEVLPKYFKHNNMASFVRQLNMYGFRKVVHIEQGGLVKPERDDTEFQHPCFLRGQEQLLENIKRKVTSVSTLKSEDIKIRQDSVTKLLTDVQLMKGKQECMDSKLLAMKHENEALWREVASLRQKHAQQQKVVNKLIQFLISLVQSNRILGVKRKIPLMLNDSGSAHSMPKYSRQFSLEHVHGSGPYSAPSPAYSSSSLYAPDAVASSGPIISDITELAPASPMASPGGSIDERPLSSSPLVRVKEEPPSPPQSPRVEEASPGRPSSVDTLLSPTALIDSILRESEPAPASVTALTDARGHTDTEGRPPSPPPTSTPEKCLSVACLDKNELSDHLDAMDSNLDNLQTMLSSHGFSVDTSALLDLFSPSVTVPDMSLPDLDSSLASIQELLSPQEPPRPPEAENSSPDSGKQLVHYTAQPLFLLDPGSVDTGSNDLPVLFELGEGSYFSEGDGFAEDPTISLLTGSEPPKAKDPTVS
Chain of CRX (O43186 whole entry): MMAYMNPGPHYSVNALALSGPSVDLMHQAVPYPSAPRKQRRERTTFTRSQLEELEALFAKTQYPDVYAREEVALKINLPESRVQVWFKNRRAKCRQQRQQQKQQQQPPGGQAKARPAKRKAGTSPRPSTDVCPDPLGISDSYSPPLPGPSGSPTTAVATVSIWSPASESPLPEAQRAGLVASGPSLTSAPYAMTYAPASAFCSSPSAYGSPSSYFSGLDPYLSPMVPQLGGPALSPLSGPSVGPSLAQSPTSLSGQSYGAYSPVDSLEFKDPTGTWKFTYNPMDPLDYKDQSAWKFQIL
Chain of SPIB (Q01892 whole entry): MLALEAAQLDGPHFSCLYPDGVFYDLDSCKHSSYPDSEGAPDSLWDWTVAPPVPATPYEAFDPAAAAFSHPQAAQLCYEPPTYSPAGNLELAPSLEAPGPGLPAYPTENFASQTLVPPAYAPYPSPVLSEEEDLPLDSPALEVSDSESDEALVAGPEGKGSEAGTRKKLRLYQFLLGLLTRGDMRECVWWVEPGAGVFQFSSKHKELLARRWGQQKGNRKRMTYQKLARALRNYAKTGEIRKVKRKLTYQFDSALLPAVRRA
Chain of ETV1 (P50549 whole entry): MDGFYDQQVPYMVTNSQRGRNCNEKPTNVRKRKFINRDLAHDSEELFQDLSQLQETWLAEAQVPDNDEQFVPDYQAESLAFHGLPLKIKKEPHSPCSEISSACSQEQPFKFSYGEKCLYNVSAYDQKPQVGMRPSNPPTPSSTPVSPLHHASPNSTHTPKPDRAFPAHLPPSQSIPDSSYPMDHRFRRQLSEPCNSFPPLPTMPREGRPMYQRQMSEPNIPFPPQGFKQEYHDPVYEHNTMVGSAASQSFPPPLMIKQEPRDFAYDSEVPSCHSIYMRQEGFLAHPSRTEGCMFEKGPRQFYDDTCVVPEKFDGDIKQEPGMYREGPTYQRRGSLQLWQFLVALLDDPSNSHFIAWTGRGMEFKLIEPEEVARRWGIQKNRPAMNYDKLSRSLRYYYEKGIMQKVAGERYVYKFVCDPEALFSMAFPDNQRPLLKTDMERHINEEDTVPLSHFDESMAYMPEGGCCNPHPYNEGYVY

For GCTGAT, the binding signal (FLI1) was 1.11 fold enrichment (6-mer frequency, TF over GST control), the binding signal (ELK1) was 1.1 fold enrichment (6-mer frequency, TF over GST control) and the binding signal (GABPA) was 1.18 fold enrichment (6-mer frequency, TF over GST control). For the same sequence, the binding signal (ERG) was 1.1 fold enrichment (6-mer frequency, TF over GST control), the binding signal (ELF1) was 1.22 fold enrichment (6-mer frequency, TF over GST control) and the binding signal (EHF) was 1.33 fold enrichment (6-mer frequency, TF over GST control). The binding signal (SPI1) was 1.08 fold enrichment (6-mer frequency, TF over GST control), the binding signal (SPIB) was 1.11 fold enrichment (6-mer frequency, TF over GST control) and the binding signal (ELK3) was 1.33 fold enrichment (6-mer frequency, TF over GST control). For the same sequence, the binding signal (FEV) was 1.07 fold enrichment (6-mer frequency, TF over GST control), the binding signal (ETV5) was 1.11 fold enrichment (6-mer frequency, TF over GST control) and the binding signal (HSF1) was 1.16 fold enrichment (6-mer frequency, TF over GST control). The binding signal (SPIC) was 1.19 fold enrichment (6-mer frequency, TF over GST control), the binding signal (ELF4) was 1.19 fold enrichment (6-mer frequency, TF over GST control) and the binding signal (ELK4) was 1.25 fold enrichment (6-mer frequency, TF over GST control). For the same sequence, the binding signal (ETV2) was 1.08 fold enrichment (6-mer frequency, TF over GST control), the binding signal (ELF3) was 1.16 fold enrichment (6-mer frequency, TF over GST control) and the binding signal (CRX) was 1.39 fold enrichment (6-mer frequency, TF over GST control). For the same sequence, the binding signal (ETV1) was 1.2 fold enrichment (6-mer frequency, TF over GST control).
